Measured values taken from PubChem BioAssay (NCATS).
Values joined by “and” are separate entries in the source; they are usually repeats but may differ in a detail not shown here. Equal entries are not always repeated. Records with an inconclusive call do not appear. Active and inactive are the calls of the source. Calls follow the shape of the dose curve; as a rule, active = well fitted cell-killing curve with a large enough effect; inconclusive = small, poorly fitted or top-dose-only effect; inactive = no such curve, though single readings can be large or run the other way.

Experiment: qHTS of pediatric cancer cell lines to identify multiple opportunities for drug repurposing: Primary screen for Saos-2 cells (AID 1347097); also: nearly all actives have a fitted effect of over 40% in size
Conditions: Saos-2 viability, CellTiter-Glo ATP luminescence, 48 h; series mostly up to 46 µM; activity change, negative = cytotoxic: at the top concentration
Source text: Drug repurposing or repositioning has been offered as a strategy for drug development in oncology programs. This approach has special potential for childhood cancers and other rare or orphan diseases, where the expected return on new drug development has been a disincentive to pharmaceuticals. […] In this project we exploit the poly-pharmacology of drugs to discover new indications via phenotypic screening of a panel of 19 well-characterized cell lines derived from solid tumors seen in children and adolescents. The goal is to identify approved drugs with previously unrecognized anticancer properties that has the potential to reveal new mechanisms and biological processes involved in carcinogenesis or drug resistance. We employed a titration-based paradigm (quantitative high-throughput screening or qHTS), where all compounds were tested at multiple concentrations for their effect on cell viability. Concentration-response curves (CRCs) were derived directly from the primary screen, and both potency and efficacy values were used to identify compounds with robust bioactivity profiles. We screened the NIH Chemical Genomics Center (NCGC) Pharmaceutical Collection (NPC) and Mechanism Interrogation Plate (MIPE) small molecule collections of approved and investigational compounds against these cell lines; and measured metabolically active cells after 48 hours of compound treatment as a proxy for cell viability. […] Assay Submitter: Nathalia J. Martinez, National Center for Advancing Translational Sciences, National Institutes of Health, Rockville, MD, USA; email: natalia.martinez@nih.gov Shen, M et al. Quantitative high-throughput phenotypic screening of pediatric cancer cell lines identifies multiple opportunities for drug repurposing. Oncotarget 2017 Dec 19;9(4):4758-4772. PMID 29435139.
The cells were obtained from University of North Carolina (UNC), Pediatric Preclinical Testing Program (PPT), and Coriell Institute (CI). qHTS cell viability assay: Cells were assayed in growth media at a density of 500-1,000 cells/well. Five microliters of cells were dispensed into 1,536-well, white, solid-bottom, TC-treated plates (Greiner Bio One) using a multidrop dispenser and incubated at 37 degrees C, 5% CO2, under a humidified atmosphere for 5 hours. Twenty-three nanoliters of compounds and controls (neutral control DMSO or positive control bortezomib at final concentration of 2.3 µM) were subsequently transferred by Kalypsys pintool. For primary screens, the MIPE collection was tested at 11-point dilutions (final concentrations range from 0.78 nM to 46 µM) and the NPC collection at 8-point dilutions (final concentrations range from 0.59 nM to 46 µM). Compounds tested in follow-up screens were assayed at 11-point dilutions. Cells were incubated for 48 hours, followed by addition of 3 µL of CellTiter-Glo (Promega). After a 15 min incubation at room temperature, samples were analyzed for luminescence intensity using a ViewLux High-throughput CCD imager equipped with clear filters.
% is scaled to controls: 0 for no effect and ±100 for the full control effect; potency is read from the fitted curve at half-maximal effect.

SMILES | Potency | activity change, negative = cytotoxic
COCCCOc1ccnc(CS(=O)c2nc3ccccc3[nH]2)c1C (stereo not given) | inactive | 
C[Se]CCC(N)C(=O)O (stereo not given) |  | -20.1% [at 92.7 µM] (inactive)
Cc1c(OCC(F)(F)F)ccnc1CS(=O)c1nc2ccccc2[nH]1 (stereo not given) | inactive | 
N[C@@H](Cc1cc(I)c(Oc2cc(I)c(O)c(I)c2)c(I)c1)C(=O)O | inactive | 
COC1=C(OC)C(=O)C(CCCCCCCCCCO)=C(C)C1=O |  | 2.68% (inactive)
c1cnc2cc3c(cc2n1)C1CNCC3C1 |  | 5.98% (inactive)
O=P(O)(O)C(O)(Cn1ccnc1)P(=O)(O)O |  | 26.2% [at 16.1 µM] (inactive)
Cc1cc2c(s1)Nc1ccccc1N=C2N1CCN(C)CC1 | inactive | 
CC(S)C(=O)NCC(=O)O (stereo not given) | inactive | 
Cc1cc(=O)oc2cc(O)ccc12 | inactive | 
O=Nc1c(-c2c(O)[nH]c3cc(Br)ccc23)[nH]c2ccccc12 | 14.8 µM (active) | 
CC1Cc2ccccc2N1NC(=O)c1ccc(Cl)c(S(N)(=O)=O)c1 (stereo not given) | inactive | 
O=C(O)c1cccc(-c2noc(-c3ccccc3F)n2)c1 | inactive | 
Cc1cc(Cl)ccc1OCCCC(=O)NO | 11.8 µM (active) | 
COc1ccc2cc([C@H](C)C(=O)O)ccc2c1 |  | -0.0885% (inactive)
CCCc1cc(=O)[nH]c(=S)[nH]1 | inactive | 
S=c1nc[nH]c2nc[nH]c12 |  | -13% (inactive)
N=C(N=C(N)N)N1CCOCC1 | inactive | 
Cc1cc(C2CCCCC2)n(O)c(=O)c1 | 21.1 µM (active) | 
Nc1nc(Cl)nc2c1ncn2[C@H]1C[C@H](O)[C@@H](CO)O1 |  | -11.6% (inactive)

SMILES | Potency | activity change, negative = cytotoxic
CC(C)[N+]1(C)[C@@H]2CC[C@H]1CC(OC(=O)C(CO)c1ccccc1)C2 (stereo not given in full) |  | -9.05% (inactive)
O=C(OC1C[C@H]2CC[C@@H](C1)[N+]21CCCC1)C(O)(c1ccccc1)c1ccccc1 (stereo not given in full) |  | 15.5% (inactive)
CCOC(=O)c1c(C)n(C)c2ccc(O)cc12 | inactive | 
CC(=O)N1CCN(c2ccc(OC[C@H]3CO[C@](Cn4ccnc4)(c4ccc(Cl)cc4Cl)O3)cc2)CC1 | 33.2 µM (active) | 
CN(c1nccc(=O)[nH]1)C1CCN(c2nc3ccccc3n2Cc2ccc(F)cc2)CC1 |  | 2.85% (inactive)
O=c1ccc2ccc(O)c(O)c2o1 |  | -6.08% (inactive)
CC(C)Oc1ccc2c(=O)c(-c3ccccc3)coc2c1 | inactive | 
CNC[C@H](O)c1ccc(O)c(O)c1 |  | -5.87% [at 92.7 µM] (inactive)
C[C@H](Cc1ccc(O)c(O)c1)[C@@H](C)Cc1ccc(O)c(O)c1 | 29.6 µM (active) | 
Nc1nc(N)c(N=O)c(OCC2CCCCC2)n1 | 18.7 µM (active) | 
Nc1ccn([C@@H]2O[C@H](CO)[C@@H](O)C2O)c(=O)n1 (stereo not given in full) |  | 33.5% (inactive)
CCC1=C(C)CN(C(=O)NCCc2ccc(S(=O)(=O)NC(=O)NC3CCC(C)CC3)cc2)C1=O (stereo not given) | inactive | 
Cc1cc(=O)c2c(O)c3c(O)cc(=O)c4c3c3c(cc(O)c1c23)C(C)(C)C=4O | 1.46 µM (active) and 2.09 µM (active) | 
CCN(CCO)CCCC(C)Nc1ccnc2cc(Cl)ccc12 (stereo not given) | inactive | 
Oc1ccc(OCc2ccccc2)cc1 |  | -8.75% (inactive)
CC1=C(C)C(=O)C(C(CCCCCC(=O)O)c2ccccc2)=C(C)C1=O (stereo not given) |  | -26.1% (inactive)
CCOC(=O)C1=C(O)C(=O)N(Cc2ccccc2)C1 |  | 11.5% (inactive)
CC(C)[C@H](N)C(=O)OCCOCn1cnc2c(=O)[nH]c(N)nc21 |  | 1.22% (inactive)
CCOC(=O)C(C)Oc1cccc2c(=O)n(CC(=O)Nc3ccc4c(c3)OCCO4)ccc12 (stereo not given) |  | -15.8% (inactive)
CC(C)c1ccc2oc3nc(N)c(C(=O)O)cc3c(=O)c2c1 | inactive | 
